“And” between values parts separate entries of the source, which are not always exact repeats. Equal values may be shown once. Hit rate of the full screen: of about 5,500 compounds, about 2,000 (36%) were called active. Not shown: some 18% with an inconclusive outcome. Cut-off read from the data, not from the text of the source: active = normalized growth mostly below about 0.91 (no sharp cut-off); inconclusive = no clear call, values can overlap the other calls; inactive = mostly above about 0.92. The list shows a part of the results.
Assay: chemical genetic growth profiling, strain panel (AID 1159580);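 note: tested at 20 µM; growth read once vehicle control cultures reached saturation at 30 °C; 1 = growth at the plate median or of vehicle wells; lower values mean less growth of the strain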
Settings: S. cerevisiae deletion strains, growth OD

## O=C1c2cccc(O)c2C(=O)c2c(O)cccc21
Locus YAL013W, strain DEP1, stronger effect = lower value
  normalized growth: 0.799 (active)
Locus YAL021C, strain ccr4, stronger effect = lower value
  normalized growth: 0.837 (active)
Locus YAL026C, strain drs2, stronger effect = lower value
  normalized growth: 0.823 (active)
Locus YAL030W, strain snc1, stronger effect = lower value
  normalized growth: 0.935 (inactive)
Locus YBL061C, strain skt5, stronger effect = lower value
  normalized growth: 0.929 (inactive)
Locus YBR009C, strain hhf1, stronger effect = lower value
  normalized growth: 0.821 (active)
Locus YBR021W, strain FUR4, stronger effect = lower value
  normalized growth: 1.18 [resistant] (active)
Locus YBR023C, strain chs3, stronger effect = lower value
  normalized growth: 0.909 (active)
Locus YBR171W, strain sec66, stronger effect = lower value
  normalized growth: 0.939 (inactive)
Locus YBR229C, strain ROT2, stronger effect = lower value
  normalized growth: 0.898 (active)
Locus YBR231C, strain swc5, stronger effect = lower value
  normalized growth: 0.733 (active)
Locus YBR279W, strain paf1, stronger effect = lower value
  normalized growth: 0.905 (active)
Locus YCL011C, strain gbp2, stronger effect = lower value
  normalized growth: 0.928 (inactive)
Locus YCL016C, strain dcc1, stronger effect = lower value
  normalized growth: 0.77 (active)
Locus YCL029C, strain bik1, stronger effect = lower value
  normalized growth: 0.808 (active)
Locus YCL061C, strain MRC1, stronger effect = lower value
  normalized growth: 0.928 (inactive)
Locus YCL069W, strain vba3, stronger effect = lower value
  normalized growth: 0.951 (inactive)
Locus YCR088W, strain abp1, stronger effect = lower value
  normalized growth: 0.97 (inactive)
Locus YDL005C, strain med2, stronger effect = lower value
  normalized growth: 0.167 (active)
Locus YDL035C, strain GPR1, stronger effect = lower value
  normalized growth: 0.703 (active)
Locus YDL040C, strain nat1, stronger effect = lower value
  normalized growth: 0.952 (inactive)
Locus YDL074C, strain BRE1, stronger effect = lower value
  normalized growth: 0.658 (active)
Locus YDL101C, strain DUN1, stronger effect = lower value
  normalized growth: 0.616 (active)
Locus YDL185W, strain tfp1, stronger effect = lower value
  normalized growth: 0.789 (active)
Locus YDL192W, strain arf1, stronger effect = lower value
  normalized growth: 0.628 (active)
Locus YDR001C, strain nth1, stronger effect = lower value
  normalized growth: 0.977 (inactive)
Locus YDR069C, strain doa4, stronger effect = lower value
  normalized growth: 0.768 (active)
Locus YDR101C, strain arx1, stronger effect = lower value
  normalized growth: 0.745 (active)
Locus YDR137W, strain rgp1, stronger effect = lower value
  normalized growth: 0.268 (active)
Locus YDR150W, strain NUM1, stronger effect = lower value
  normalized growth: 0.861 (active)
Locus YDR159W, strain sac3, stronger effect = lower value
  normalized growth: 0.705 (active)
Locus YDR162C, strain NBP2, stronger effect = lower value
  normalized growth: 0.344 (active)
Locus YDR195W, strain ref2
  normalized growth: 1.22 [resistant] (active)
Locus YDR297W, strain sur2, stronger effect = lower value
  normalized growth: 0.949 (inactive)
Locus YDR318W, strain mcm21, stronger effect = lower value
  normalized growth: 0.772 (active)
Locus YDR334W, strain swr1, stronger effect = lower value
  normalized growth: 0.831 (active)
Locus YDR335W, strain msn5, stronger effect = lower value
  normalized growth: 0.85 (active)
Locus YDR388W, stronger effect = lower value
  normalized growth: 0.728 (active)
Locus YDR392W, strain spt3, stronger effect = lower value
  normalized growth: 0.64 (active)
Locus YDR502C, strain sam2, stronger effect = lower value
  normalized growth: 0.673 (active)
Locus YEL003W, strain gim4, stronger effect = lower value
  normalized growth: 0.834 (active)
Locus YEL037C, strain rad23, stronger effect = lower value
  normalized growth: 0.936 (inactive)
Locus YEL061C, strain CIN8 (second series), stronger effect = lower value
  normalized growth: 0.957 (inactive)
Locus YEL061C, strain CIN8, stronger effect = lower value
  normalized growth: 0.747 (active)
Locus YER015W, strain faa2, stronger effect = lower value
  normalized growth: 0.911 (active)
Locus YER016W, strain bim1, stronger effect = lower value
  normalized growth: 0.864 (active)
Locus YER110C, stronger effect = lower value
  normalized growth: 0.885 (active)
Locus YER111C, strain swi4, stronger effect = lower value
  normalized growth: 0.956 (inactive)
Locus YER155C, strain BEM2 (second series), stronger effect = lower value
  normalized growth: 0.806 (active)
Locus YER155C, strain BEM2, stronger effect = lower value
  normalized growth: 0.835 (active)
Locus YER167W, strain BCK2, stronger effect = lower value
  normalized growth: 0.77 (active)
Locus YFR010W, strain ubp6, stronger effect = lower value
  normalized growth: 0.862 (active)
Locus YGL078C, strain dbp3, stronger effect = lower value
  normalized growth: 0.874 (active)
Locus YGL086W, strain mad1, stronger effect = lower value
  normalized growth: 0.781 (active)
Locus YGL167C, strain pmr1, stronger effect = lower value
  normalized growth: 0.612 (active)
Locus YGL173C, strain kem1, stronger effect = lower value
  normalized growth: 0.947 (inactive)
Locus YGL227W, strain vid30, stronger effect = lower value
  normalized growth: 0.994 (inactive)
Locus YGL240W, strain doc1, stronger effect = lower value
  normalized growth: 0.886 (active)
Locus YGL248W, strain PDE1, stronger effect = lower value
  normalized growth: 0.685 (active)
Locus YGL253W, strain hxk2, stronger effect = lower value
  normalized growth: 0.79 (active)
Locus YGR078C, strain PAC10, stronger effect = lower value
  normalized growth: 0.669 (active)
Locus YGR135W, strain pre9, stronger effect = lower value
  normalized growth: 0.698 (active)
Locus YGR252W, strain gcn5, stronger effect = lower value
  normalized growth: 0.625 (active)
Locus YHR013C, strain ard1, stronger effect = lower value
  normalized growth: 0.701 (active)
Locus YHR027C, strain rpn1, stronger effect = lower value
  normalized growth: 0.81 (active)
Locus YHR030C, strain SLT2, stronger effect = lower value
  normalized growth: 0.74 (active) and 0.875 (inactive)
Locus YHR079C, strain IRE1 (second series), stronger effect = lower value
  normalized growth: 0.915 (active)
Locus YHR079C, strain IRE1, stronger effect = lower value
  normalized growth: 0.899 (inactive)
Locus YHR094C, strain hxt1, stronger effect = lower value
  normalized growth: 0.95 (inactive)
Locus YHR129C, strain ARP1, stronger effect = lower value
  normalized growth: 0.777 (active)
Locus YHR142W, strain chs7, stronger effect = lower value
  normalized growth: 0.857 (active)
Locus YHR200W, strain rpn10, stronger effect = lower value
  normalized growth: 0.732 (active)
Locus YIL066C, strain RNR3, stronger effect = lower value
  normalized growth: 0.59 (active)
Locus YIL073C, strain SPO22, stronger effect = lower value
  normalized growth: 0.764 (inactive)
Locus YIL125W, strain kgd1, stronger effect = lower value
  normalized growth: 0.872 (active)
Locus YIR030C, strain dcg1, stronger effect = lower value
  normalized growth: 0.896 (active)
Locus YJL092W, strain hpr5, stronger effect = lower value
  normalized growth: 0.946 (inactive)
Locus YJL095W, strain BCK1 (second series), stronger effect = lower value
  normalized growth: 0.878 (active)
Locus YJL095W, strain BCK1, stronger effect = lower value
  normalized growth: 0.379 (active) and 0.881 (active)
Locus YJL115W, strain asf1, stronger effect = lower value
  normalized growth: 0.819 (active)
Locus YJL129C, strain trk1, stronger effect = lower value
  normalized growth: 1.02 (inactive)
Locus YJL134W, strain LCB3, stronger effect = lower value
  normalized growth: 0.951 (inactive)
Locus YJL154C, strain vps35, stronger effect = lower value
  normalized growth: 0.955 (inactive)
Locus YJL164C, strain tpk1, stronger effect = lower value
  normalized growth: 0.833 (active)
Locus YJL166W, strain qcr8, stronger effect = lower value
  normalized growth: 0.812 (active)
Locus YJL168C, strain set2, stronger effect = lower value
  normalized growth: 0.927 (active)
Locus YJL187C, strain SWE1 (second series), stronger effect = lower value
  normalized growth: 0.611 (active)
Locus YJL187C, strain SWE1, stronger effect = lower value
  normalized growth: 0.914 (active)

Reference: PubChem BioAssay AID1159580 (chemical genetic matrix, 2015)
